In PubChem BioAssay AID2384 (Southern Research Specialized Biocontainment Screening …, 2010):
About 1,100 (48%) of roughly 2,300 compounds were called active. The rule behind the calls is not given here. So high a share suggests a set chosen from earlier hits. Some of the results follow. Results with a measured potency or affinity are listed apart.

assay: inhibitors in S. typhi counter-screen strain, dose response, counter-screen for PhoP regulon inhibitor project, fluorescence, 4 h (AID 2384); conditions: S. typhi GFP reporter counter-screen; series mostly up to 150 µM

SMILES	inhibition
Cc1ccc(/C=N/n2c(C)nc3ccccc3c2=O)s1	inactive
Cc1ccc(-c2[nH]ncc2/C=N/n2c(C)nc3ccccc3c2=O)cc1	inactive
O=C(C[n+]1cc(-c2ccccc2)n2c1CCC2)c1cccs1	inactive
CCOC(=O)Cc1csc(NC(=O)c2ccc(S(=O)(=O)N3CCCC3)cc2)n1	inactive
O=C(/C=C/c1ccc(O)cc1)c1ccccc1	inactive
COc1cccc(C2=NO[C@@H]3C(=O)N(Cc4ccccc4)C(=O)[C@H]23)c1OC	inactive
CCc1nnc(NS(=O)(=O)c2ccc(NC(=S)NC(=O)/C=C/c3ccc([N+](=O)[O-])cc3)cc2)s1	inactive
Cc1cc2ncn(/N=C/c3ccc([N+](=O)[O-])o3)c2cc1C	inactive
Cc1ccc2[nH]c(C(=O)O)c(NC(=O)CN3CCN(c4cccc(C)c4C)CC3)c2c1	inactive
Cc1ccc(C(C(=O)NCCc2ccccc2)N(C(=O)c2csnn2)C2CC2)o1 (stereo not given)	inactive
[O-][n+]1c2ccccc2cc2ccccc21	inactive
Cc1ccc(S(=O)(=O)NCC(=O)OCN2C(=O)c3ccccc3C2=O)cc1	inactive
CCCOc1ccc(N2C(=O)C3C(C(C)C)NC4(C(=O)c5ccccc5C4=O)C3C2=O)cc1 (stereo not given)	inactive
COc1ccc(-c2csc(N)n2)cc1F	inactive
Cc1nc2ccc(NC(=O)c3cccc(C(F)(F)F)c3)cc2o1	inactive
CNC(=O)Nc1cccc(C(F)(F)F)c1	inactive
O=C(CNC(=O)Cn1ccc2ccccc2c1=O)NCCCN1CCCCCC1	inactive
Cc1cc(C)cc(NC(=O)C(Sc2nnc(C)c(=O)[nH]2)c2ccccc2)c1 (stereo not given)	inactive
CCCC1C(c2ccc(OC)cc2)C(C#N)(C#N)C2(C#N)CC1(N)NC2=O (stereo not given)	inactive
CCNC(=S)N1CCN(CC)CC1	inactive
O=C(Nc1ccc(Br)cc1)N1CCCCC1	inactive
CN1Cc2ccccc2N(CC(=O)NCc2ccccc2)C1=O	inactive
O=C1NC(=S)S/C1=C1\Sc2ccccc2N1CCCS(=O)(=O)O	inactive

SMILES	inhibition
Cn1c(=O)c(=O)n(C)c2cc(S(=O)(=O)N3CCc4ccccc43)ccc21	inactive
Cc1cc(Cl)ccc1OCCCC(=O)N1CCCc2ccccc21	inactive
Cc1cc(NC(=O)CSc2nnc(-c3cccnc3)n2N)no1	inactive
O=C1N/C(=C/c2ccc(N3CCOCC3)cc2)C(=O)N1Cc1ccc(F)cc1	inactive
O=C(O)CC/C(=C\c1ccccc1[N+](=O)[O-])c1nc2ccccc2s1	inactive
O=C(OCc1nc2ccccc2s1)c1ccco1	inactive
CCOc1ccc(NC(N)=O)cc1	inactive
CCOc1ccc(-c2nc(N)ncc2-c2ccccc2)c(O)c1	inactive
C/C(=N\Nc1ccc(C)c(Cl)c1)c1cccnc1	inactive
CCOC(=O)c1ccc(NC(=O)C2CCC(CNc3c(N4CCOCC4)c(=O)c3=O)CC2)cc1 (stereo not given)	inactive
Cc1nnc(SCC(=O)N(C(C)C)C(C)C)[nH]c1=O	inactive
CCc1nc(SCC(=O)Nc2ccc(N(C)C)cc2)c2ccccc2n1	inactive
C#CCOC(=O)c1ccccc1C(=O)OCC#C	inactive
O=C(NCCCNc1ccnc2cc(Cl)ccc12)c1ccccc1F	inactive
COc1ccc(NC(=O)Cn2cnc3c(cnn3C(C)(C)C)c2=O)cc1OC	inactive
Cc1nc2cc(C(=O)N3CCC4(CC3)OCCO4)ccc2n1-c1cccc(F)c1	inactive
COC(=O)c1ccc(NC(=O)CO/N=C2\CCCc3nonc32)cc1	inactive
CCOc1ccc(Cl)cc1/C=N/O	inactive
COc1ccccc1/C=C/C(=O)Nc1cccc(C(C)=O)c1	inactive
COc1ccc2c(c1)CC1(CN2C)C(=O)NC(=O)N(CCc2ccccc2)C1=O (stereo not given)	inactive
CCOC(=O)c1nc2cc3n(c(CC(C)C)c-2c1C)CC(C)=C3C	inactive
CCOc1ccc(N2CC(C(=O)OCC(=O)NCc3ccccc3)CC2=O)cc1 (stereo not given)	inactive
CCOC(=O)c1ccc(N2Cc3ccccc3C2=NC(=O)c2cccc([N+](=O)[O-])c2)cc1	inactive

SMILES	inhibition
COc1ccc2nc(NC(=O)C3CC(=O)N(c4ccccc4)C3)sc2c1 (stereo not given)	inactive
CC(C)Oc1ccc(N2CC(C(=O)Nc3ccccc3F)CC2=O)cc1 (stereo not given)	inactive
COc1ccc(Nc2c3c(nc4ccc(C)cc24)CCC3)cc1	inactive
COc1cccc(-c2ccc(SCc3ccccn3)nn2)c1	inactive
COc1ccccc1-c1nc(C(F)(F)F)c(OC)o1	inactive
Cc1cc(C)cc(NC(=O)CSc2nnc(CNC(=O)c3cccs3)o2)c1	inactive
Cc1ccc(CSc2nc3c(c(=O)[nH]2)CCC3)cc1	inactive
COc1cc(CNCCCN2CCOCC2)c(Br)cc1OCC(=O)Nc1ccccc1C	inactive
Cc1ccc(C)c(OCC(=O)Nc2cccc(C(=O)O)c2)c1C	inactive
Fc1cccc(Cl)c1CSc1ccc(-c2ccco2)nn1	inactive
Cc1cccc(CSCCNC(=O)COc2ccc(Cl)cc2)c1	inactive
CCC(Oc1ccccc1)C(=O)Nc1nnc(S(=O)(=O)N2CCCCC2)s1 (stereo not given)	inactive
ON=C1/C(=N\O)CC2(C/C1=N/O)OCCO2	inactive
CC(C)(C)c1ccc(OCCNC(=S)Nc2ccccc2)cc1	inactive
O=C(NCCOc1ccccc1)c1ncn[nH]1	inactive
O=C(O)COc1ccccc1/C=N/NC(=O)c1cccc(S(=O)(=O)N2CCOCC2)c1	inactive
O=C(N/N=C/c1cccnc1)c1ccc([N+](=O)[O-])cc1Cl	inactive
Cc1noc(C)c1S(=O)(=O)N1CCC(Cc2ccccc2)CC1	inactive
Cc1cccc(C(=O)NCCC(=O)Nc2ccc(F)c([N+](=O)[O-])c2)c1	inactive
O=[N+]([O-])c1ccc2oc(C3CCCCC3)nc2c1	inactive
O=C(N/N=C/c1ccco1)c1cccc(NC(=O)c2cccc(Cl)c2)c1	inactive
CC(C)=CCN1CCN(Cc2nc(-c3ccccc3)cs2)CC1CCO (stereo not given)	inactive
CCO[C@H]1OC(C(=O)O)=C[C@@H](c2ccccc2)[C@@H]1CCCO	inactive

SMILES	inhibition
Cc1cccc2cc(C(c3nnnn3Cc3ccccc3)N3CCN(C)CC3)c(=O)[nH]c12 (stereo not given)	inactive
O=C(NC1=NCCS1)c1cccc2ccccc12	inactive
O=C1CCCC2=C1C(c1ccncc1)Nc1ccccc1N2 (stereo not given)	inactive
CCn1nnnc1NCc1cccc(Cl)c1	inactive
Clc1ccc(Nc2nc(C3CC3)cs2)cc1	inactive
CCN(CC(=O)Nc1ccc(C(=O)OC)cc1)C1CCCCC1	inactive
CC(c1ccccc1)(c1ccccc1)c1ccncc1	inactive
COc1ccc(C2C(C(=O)NCc3cccnc3)c3ccccc3C(=O)N2C)cc1OC (stereo not given)	inactive
C1=Nc2ccccc2CN1c1ccccc1	inactive
CCC(Sc1nc2ccncc2[nH]1)C(=O)Nc1ccc(C)c(Cl)c1 (stereo not given)	inactive
Cc1cc(C(=O)Nc2cccnc2)on1	inactive
CCCCNC(=O)CCC(=O)Nc1ccc2nc(N3CCC(C)CC3)cc(C)c2c1	inactive
Cc1cc(N2CCN(C3CCCCC3)CC2)nc2cccc(O)c12	inactive
COc1cccc2[nH]c3c(N4CCN(Cc5ccc6c(c5)OCO6)CC4)ncnc3c12	inactive
CCn1c(O)c(N=NC(=O)CNC(=O)/C=C/c2ccco2)c2ccccc21	inactive
COc1ccc2[nH]cc(C(=O)CCl)c2c1	inactive
Cc1nc(-c2ccc(C(=O)N3CCOCC3)cc2)cs1	inactive
Cc1ccc(C)c(OCc2ccc(C(=O)NN)o2)c1	inactive
O=C(NC1CCCCC1)c1ccc(S(=O)(=O)NCc2cccnc2)cc1	inactive
Cn1ncc(N=Cc2ccccc2O)c1C(=O)N1CCOCC1	inactive
O=C(Cc1ccc(F)cc1)NC1CCCC1	inactive
CCOc1ccc(OCCSc2nc3ccccc3[nH]2)cc1	inactive
CCOc1ccc(NC(=S)Nc2cc(C)[nH]n2)cc1	inactive

SMILES	inhibition
O=S(=O)(Nc1ncccn1)c1ccc(NC(=S)Nc2cccc(Cl)c2)cc1	inactive
Cc1cc(NS(=O)(=O)c2ccc(NC(=S)NC(=O)c3cccnc3)cc2)no1	inactive
Cc1ccc(NC(=O)OCc2cccs2)cc1	inactive
CC1CCCC(NC(=O)COC(=O)Cc2c[nH]c3ccccc23)C1C (stereo not given)	inactive
Cc1ccc(-c2c(C)n([O-])c3c([n+]2=O)CCCC3)o1	inactive
COc1ccccc1OCc1nnc(SCC(=O)NCc2ccco2)n1Cc1ccco1	inactive
COC(=O)c1cc2sccc2n1Cc1nc(-c2ccc(OC)cc2)oc1C	inactive
O=C(CSc1nc2ncc(Cl)cc2[nH]1)NCC(=O)Nc1ccc(F)c(F)c1F	inactive
Nc1ncnc2nc(SCC(=O)Nc3cccc(C(F)(F)F)c3)[nH]c12	inactive
c1cncc(CSc2ccc(-c3cccs3)nn2)c1	inactive
CCN(CC)S(=O)(=O)c1ccc(/C(O)=C(\C#N)c2nc3ccccc3n2C)cc1	inactive
Cn1c(-c2ccc(CN3CCCCC3)o2)nc2ccccc21	inactive
COc1ccc(CNc2nc3ccccc3n2C)c(O)c1	inactive
CC1=C(c2ccccc2)SC2=NCCN21	inactive
COCc1[nH]nc2c1C(c1c(F)cccc1Cl)C(C#N)=C(N)O2 (stereo not given)	inactive
CC1(C)CC(N2CCN(c3ccccc3)CC2)=CC(=[N+]2CCCC2)C1	inactive
CC1CCC[C@H](O)CCCCCc2cc(O)cc(O)c2C(=O)O1 (stereo not given in full)	inactive
CC1=C(C#N)CCC(=O)N1Cc1c(C)cc(C)cc1C	inactive
Nn1cnnc1N/N=C\c1ccc(-c2ccccc2[N+](=O)[O-])o1	inactive
O=[N+]([O-])c1ccc(/C=N/NC(=S)Nc2ccc(Cl)cc2Cl)s1	inactive
COc1ccc(CNC(=O)CCC(=O)N2C[C@H]3C[C@H](C2)c2cccc(=O)n2C3)cc1	inactive
Cc1cc(NS(=O)(=O)c2ccc(NC(=O)C(C)Oc3ccc4c(C)cc(=O)oc4c3)cc2)no1 (stereo not given)	inactive
COc1cc(OC)nc(NC(=O)C(C)C)n1	inactive
